Source: PubChem BioAssay (NCATS)
Records with an inconclusive call do not appear. Active and inactive are the calls of the source. The call rests on the fitted dose curve; in most records, active means well fitted inhibition curve with a large enough effect; inconclusive means small, poorly fitted or top-dose-only effect; inactive means no such curve, though single readings can be large or run the other way.
On the % scale 0 is the no-effect control and ±100 the full control effect.

What follows are compounds tested on Zika virus NS2B-NS3 protease (linked construct) (assay: Primary screen NINDS Rhodamine qHTS for Zika virus inhibitors (AID 1347160; further: nearly all actives have a fitted effect of over 55% in size)). Conditions: purified NS2B-NS3 protease, Rhodamine110 substrate fluorescence; series mostly up to 33.1 µM; activity change, negative = inhibition: at the top concentration.
Summary of the method: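 Each compound, titrated, sat 15 min with 25 nM linked protease before 1.5 microM Rhodamine110 substrate went in. Fluorescence gain over the next 15 min, in pH 8.0 Tris with Tween 20, gave Hill-fitted curves.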
`CC1CC2(O)OC(=O)C3=C2C(CCC3)[C@@]12C[C@@H](c1ccoc1)OC2=O` (some centres undefined) was tested, and the “activity change, negative = inhibition” value was -18.5% (inactive). In the case of `CC1(C)CC[C@]2(C(=O)O[C@@H]3O[C@H](CO)[C@@H](O)[C@H](O)[C@H]3O)CC[C@]3(C)C(=CCC4[C@@]5(C)CC[C@H](O[C@@H]6O[C@H](C(=O)O)[C@@H](O)[C@H](O)[C@H]6OC6OC(CO)C(O)C(O)C6O)C(C)(C)C5CC[C@]43C)[C@@H]2C1` (some centres undefined), the “activity change, negative = inhibition” value is reported as -17.7% [at 15.1 µM] (inactive). In the case of `CC1(C)O[C@H]2CC(=O)OC[C@@]23C1=C(O)C(=O)[C@]1(C)C3CC[C@@]2(C)[C@H](c3ccoc3)OC(=O)[C@H]3O[C@]321` (some centres undefined), the “activity change, negative = inhibition” value is reported as -8.94% (inactive). `C=CCC/C=C/C#CCCCCCCCC[C@H]1C(=O)O[C@H](C)[C@@H]1O` was tested, and the “activity change, negative = inhibition” value was -17.6% (inactive). With `C=C1CC/C=C(/CO)C(=O)C[C@@H]2[C@@H]1C[C@@]2(C)COC(C)=O` the “outcome” value was “inactive”. In the case of `C/C=C/C=C/C=C/C(=O)O[C@@H]1C=C(CO)[C@](O)(CO)[C@@]2(C)CCCC(C)(C)[C@H]12`, the “activity change, negative = inhibition” value is reported as -17% (inactive). For `C[C@@H]1C[C@H]2OC(=O)[C@@]3(C)CCC[C@](C)(C23)[C@@]1(O)CCC1=CC(=O)OC1O` (some centres undefined), the “activity change, negative = inhibition” value was -27.4% (inactive). With `CC1(C)CC[C@]2(C(=O)O[C@@H]3O[C@H](CO[C@@H]4O[C@H](CO)[C@@H](O)[C@H](O)[C@H]4O)[C@@H](O)[C@H](O[C@@H]4O[C@H](CO)[C@@H](O)[C@H](O)[C@H]4O)[C@H]3O)[C@H](O)C[C@]3(C)C(=CCC4[C@@]5(C)CC[C@H](O[C@@H]6OC[C@@H](O)[C@H](O)[C@H]6O)[C@@](C)(C(=O)O)C5CC[C@]43C)[C@@H]2C1` (some centres undefined) the “activity change, negative = inhibition” value was -0.322% [at 15.1 µM] (inactive). With `CC(=O)/C=C/C1C(C)CC(O[C@@H]2O[C@H](CO)[C@@H](O)[C@H](O)[C@H]2O)CC1(C)C` (some centres undefined) the “activity change, negative = inhibition” value was -26.6% (inactive). `CC1(C)C2CC[C@]3(C)C(C(=O)C=C4[C@H]5C[C@@](C)(C(=O)O)CC[C@]5(C)CC[C@]43C)[C@@]2(C)CC[C@@H]1O` (some centres undefined) was tested, and the “activity change, negative = inhibition” value was -2.83% (inactive). For `CCOC(=O)C1=C(N)Oc2ccc(Cl)cc2C1C(C#N)C(=O)OCC` (centres undefined), the “activity change, negative = inhibition” value was -17.8% [at 57.1 µM] (inactive). In the case of `CC(C)=C1CC2[C@](C)(CC[C@@H](OC(=O)C3(C)OC3C)[C@@]2(C)O)CC1=O` (some centres undefined), the “activity change, negative = inhibition” value is reported as -7.2% (inactive). With `CC1=CC(=O)C(=C(C)C)CC2C(C)(O)CCC12O` (centres undefined) the “activity change, negative = inhibition” value was -20.4% [at 57.1 µM] (inactive). For `COC(=O)C1(O)C(OC(C)=O)CCC2C3(CC(c4ccoc4)OC3=O)C(C)=CCC21C(=O)OC` (centres undefined), the “activity change, negative = inhibition” value was -10.6% (inactive). `CC1=C2CC(O)(C(C)(C)O)C(O[C@@H]3O[C@H](CO)[C@@H](O)[C@H](O)[C@H]3O)CC(C)C2CC1=O` (some centres undefined) was tested, and the “activity change, negative = inhibition” value was -1.01% (inactive). With `COc1ccc(OC)c(C2C(C#N)=C(N)Oc3n[nH]c(-c4ccc5ccccc5c4)c32)c1` (centres undefined) the “activity change, negative = inhibition” value was 16.1% [at 57.1 µM] (inactive). In the case of `COCC1OC(OC(C)(C)C2CCC3(C)C=C(C4CCC5C4(C)CC(O)C4OC(C(C)(C)O)CCC45C)CCC3O2)C(NC(C)=O)C(O)C1O` (centres undefined), the “activity change, negative = inhibition” value is reported as -24% [at 15.1 µM] (inactive). `CC(C)c1ccc2c(c1)C(=O)CC1C(C)(C(=O)O)CCCC21C` (centres undefined) was tested, and the “activity change, negative = inhibition” value was -16.7% (inactive). In the case of `CCCc1[nH]nc2c1C(c1cc(Cl)cc(Cl)c1O)C(C#N)=C(N)O2` (centres undefined), the “activity change, negative = inhibition” value is reported as 6.09% [at 57.1 µM] (inactive). `O=c1[nH]ccc2nc(-c3ccc(CN4CCC(c5nc(-c6ccccn6)n[nH]5)CC4)cc3)c(-c3ccccc3)cc12` was tested, and the “activity change, negative = inhibition” value was 4.44% [at 57.1 µM] (inactive). In the case of `CC(C)CC(=O)OC[C@@]1(O)C[C@@]23CC[C@H]4[C@@](C)(CCC[C@@]4(C)C(=O)O)[C@@H]2CC[C@@H]1C3`, the “activity change, negative = inhibition” value is reported as -13.8% (inactive). For `C=CC(C)(O)CCC1C(C)(O)CCC2C(C)(C)CCCC21C` (centres undefined), the “activity change, negative = inhibition” value was -11.3% (inactive). `C=C(C(=O)O)[C@H]1C[C@]2(C)C(=O)CC[C@]23O[C@H]1C[C@@H]3C` was tested, and the “activity change, negative = inhibition” value was 29.4% [at 57.1 µM] (inactive). With `CC1=C[C@H]2[C@@H](CC1=O)[C@H](C)C[C@H](O)[C@H]2C(C)C` the “activity change, negative = inhibition” value was -11.5% [at 57.1 µM] (inactive). `COC(=O)C1=COC(O[C@@H]2O[C@H](CO)[C@@H](O)[C@H](O)[C@H]2O)/C(=C\COC(=O)/C=C/c2ccccc2)C1CC(=O)OCCc1ccc(O)cc1` (some centres undefined) was tested, and the “activity change, negative = inhibition” value was 15.8% [at 15.1 µM] (inactive). With `CC1C2=CC(=O)OC2(O)CC2C1CCC1C(C)(C)CCC(O)C21C` (centres undefined) the “activity change, negative = inhibition” value was -6.48% (inactive). With `CC(C)C1CCC(CO)=CC1/C=C(\CO)C(=O)OCC1(O)CCC(C(C)C)C2C=C(C(=O)O)COC(=O)C21` (centres undefined) the “activity change, negative = inhibition” value was -10.1% (inactive). `COc1cc(O)cc(O[C@@H]2O[C@H](CO)[C@@H](O[C@@H]3OC[C@](O)(CO)[C@H]3O)[C@H](O)[C@H]2O)c1OC` was tested, and the “activity change, negative = inhibition” value was -1.48% (inactive). `CC(=O)/C=C/C1(O)C(C)CC(O[C@@H]2O[C@H](CO)[C@@H](O)[C@H](O)[C@H]2O)CC1(C)C` (some centres undefined) was tested, and the “activity change, negative = inhibition” value was -25.7% (inactive). In the case of `COc1c(C)c(OCC=C(C)C)cc2c1COC2=O`, the “activity change, negative = inhibition” value is reported as -9.88% [at 57.1 µM] (inactive). For `C=C1C[C@@]2(O)O[C@@]3(C[C@H]2C(C)C)[C@@H](C)CC[C@@H]13`, the “activity change, negative = inhibition” value was -4.48% [at 57.1 µM] (inactive). In the case of `CC[C@H](NC(=O)c1c(O)c(-c2ccccc2)nc2ccccc12)c1ccccc1`, the “activity change, negative = inhibition” value is reported as -25.8% [at 57.1 µM] (inactive). With `C=CCc1cc(OC)c(OC(C)C(O)c2ccc(O)c(OC)c2)c(OC)c1` (centres undefined) the “activity change, negative = inhibition” value was -25.2% (inactive). With `CCC/C=C/C=C/C1CC(O)C(O)C(=O)C1CO` (centres undefined) the “activity change, negative = inhibition” value was -28.3% [at 57.1 µM] (inactive). For `CC1=C2C(=O)C=C(CO)C2[C@H]2OC(=O)[C@H](C)[C@@H]2[C@@H](OC(=O)Cc2ccc(O)cc2)C1` (some centres undefined), the “activity change, negative = inhibition” value was -15.3% (inactive). `COC(=O)C1=COC(OC2OC(CO)C(O)C(O)C2O)C2C(C)C(OC(C)=O)C(OC(=O)c3ccccc3)C12` (centres undefined) was tested, and the “activity change, negative = inhibition” value was -4.78% (inactive). `C[C@H]1CC[C@@]2(OC1)O[C@H]1CC3C4CC[C@H]5C[C@@H](O)CC[C@]5(C)C4CC(=O)[C@]3(C)[C@H]1[C@@H]2C` (some centres undefined) was tested, and the “activity change, negative = inhibition” value was -9.73% (inactive). For `CC(=O)OC/C(=C/C(=O)O)CC[C@@H]1C(C)=CC(=O)[C@@H]2C(C)(C)CCC[C@@]12C`, the “activity change, negative = inhibition” value was 6.72% (inactive). `Cc1ncc([N+](=O)[O-])n1C[C@H](O)CN1CCOCC1` was tested, and the “outcome” value was “inactive”.
